{"source": "ChEMBL document CHEMBL1201862", "about": "“PubChem BioAssay data set” (2004)", "note": "Hit rate of the full screen: of about 57,000 sequences, about 5,100 (8.9%) were called active. No stated cut-off is given here; in the data, active = GI50 up to about 1.1 µM and inactive = higher. Only a sample is shown. Measured potencies and affinities stand elsewhere.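 Where inhibition never reached the appropriate level, the endpoint shown equals the highest concentration tested. Otherwise, values were interpolated linearly from a five-concentration, 48-hour dose response in 96-well plates. The concentration for 50% growth inhibition is given as GI50.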"}
{"tested_on": "HCT-116", "assay": "NCI tumour cell line growth inhibition, 48 h", "units": {"GI50": "µM"}}
{"substance": "[Bis(aminomethyl)tetramethylenesilane]dichloropaltinum(II), CHEMBL2146205", "GI50": 11.5}
{"substance": "[Bis(aminomethyl)pentamethylenesilane]dichloropaltinum(II), CHEMBL2146202", "GI50": 2.48}
{"substance": "CISPLATIN, CHEMBL11359", "GI50": 4.12}
{"substance": "mu-(1,7-nanodiamine-N,N')bis-(cis-aminedichloroplatimum (II)), CHEMBL2146215", "GI50": 41.3}
{"substance": "[Bis(aminomethyl)pentamethylenesilane]tetrachloropaltinum(IV), CHEMBL2146204", "GI50": 1.13}
{"substance": "[Bis(aminomethyl)dimethylsilane]tetrachloroplatinum(IV), CHEMBL2146190", "GI50": 8.77}
{"substance": "[Bis(aminomethyl)diethylsilane]tetrachloroplatinum(IV), CHEMBL2146203", "GI50": 3.94}
{"substance": "[Bis(aminomethyl)tetramethylenesilane]tetrachloropaltinum(IV), CHEMBL2146189", "GI50": 4.18}
